Inconclusive results are not listed. Calls of active or inactive are those of the source. Rule for the calls, unless noted: active = hit-call score of the fitted dose curve at least 0.9, where 1 is the maximum; inconclusive = response in the unintended direction; inactive = score below 0.9.

Read-out in test [1]: Thyroid Hormone Responsive (THRSP), THRSP (gene 7069)
The experiment in a line: LTEA_HepaRG_THRSP: Life Technologies and Expression Analysis (LTEA) Assay for Thyroid Hormone Responsive (THRSP) using HepaRG (AID 2283536; active = hit-call score of the fitted dose curve at least 0.9, where 1 is the maximum; inactive = score below 0.9). The following applies: mRNA level, 48 h; actives raise or lower the signal. Put shortly:
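Differentiated HepaRG cells treated 48 h in serum-free induction medium with 8 half-log concentrations up to 100 uM (0.5% DMSO), duplicates. THRSP mRNA by TaqMan qRT-PCR normalised to ACTB, GAPDH, POLR2A; bidirectional fit versus DMSO.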

Read-out in test [2]: Cellular tumor antigen p53 (Homo sapiens) (UniProt P04637)
The experiment in a line: LTEA_HepaRG_TP53: Life Technologies and Expression Analysis (LTEA) Assay for Tumor Protein P53 (TP53) using HepaRG (AID 2283537; active = hit-call score of the fitted dose curve at least 0.9, where 1 is the maximum; inactive = score below 0.9). The following applies: mRNA level, 48 h; actives raise or lower the signal. Put shortly:
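HepaRG, 48 h exposure, top 100 uM, half-log 8-point, 0.5% DMSO vehicle, duplicates. Read: TP53 mRNA by TaqMan qRT-PCR, normalised to ACTB/GAPDH/POLR2A; bidirectional fit vs DMSO.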

Read-out in test [3]: UDP glucuronosyltransferase (UGT1A1), UGT1A1 (gene 54658)
The experiment in a line: LTEA_HepaRG_UGT1A1: Life Technologies and Expression Analysis (LTEA) Assay for UDP glucuronosyltransferase (UGT1A1) using HepaRG (AID 2283538; active = hit-call score of the fitted dose curve at least 0.9, where 1 is the maximum; inactive = score below 0.9). The settings on record: mRNA level, 48 h; actives raise or lower the signal. Put shortly:
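Human liver HepaRG cultures receive test chemical for 48 h, up to 100 uM in 0.5% DMSO, with phenobarbital induction controls. UGT1A1 mRNA is measured by qRT-PCR and normalized to ACTB, GAPDH and POLR2A.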

Read-out in test [4]: UDP glucuronosyltransferase (UGT1A6), UGT1A6 (gene 54578)
The experiment in a line: LTEA_HepaRG_UGT1A6: Life Technologies and Expression Analysis (LTEA) Assay for UDP glucuronosyltransferase (UGT1A6) using HepaRG (AID 2283539; active = hit-call score of the fitted dose curve at least 0.9, where 1 is the maximum; inactive = score below 0.9). The following applies: mRNA level, 48 h; actives raise or lower the signal. Put shortly: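 Expression was quantified by TaqMan qRT-PCR on Fluidigm arrays with ACTB/GAPDH/POLR2A normalization and bidirectional fitting against 0.5% DMSO. HepaRG cells (~100,000/well) were treated in duplicate for 48 h at eight half-log concentrations up to 100 uM in serum-free induction medium.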

Read-out in test [5]: X-box binding protein 1 (XBP1), XBP1 (gene 7494)
The experiment in a line: LTEA_HepaRG_XBP1: Life Technologies and Expression Analysis (LTEA) Assay for X-box binding protein 1 (XBP1) using HepaRG (AID 2283540; active = hit-call score of the fitted dose curve at least 0.9, where 1 is the maximum; inactive = score below 0.9). The following applies: mRNA level, 48 h; actives raise or lower the signal. Put shortly: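 XBP1 transcript by qRT-PCR (housekeeping-normalized: ACTB, GAPDH, POLR2A) after 48 h chemical treatment of HepaRG cells, 8-point half-log series topping at 100 uM, vehicle 0.5% DMSO. Gain and loss of signal fitted relative to DMSO.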

Test [6] can be described thus: LTEA_HepaRG_LDH_cytotoxicity: Cytotoxicity Assessment in the Life Technologies and Expression Analysis (LTEA) Assay (AID 2283563). Put shortly:
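LDH release into culture medium read after 48 h chemical treatment of HepaRG cells. Duplicate wells, eight-point half-log series topping at 100 uM, 0.5% DMSO vehicle and baseline.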

Test [7] is described as follows: TOX21_p53_BLA_p2_viability: Viability Assessment in the Tox21 HCT-116 p53 Agonism Beta-lactamase Assay, Phase 2 (AID 2283591).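 Note: compound exposure lasted 16 h at 37 °C; actives lower the ATP signal meaning cytotoxicity.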 Put shortly: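 HCT116 p53-bla cells, 4000/well, dosed after 5 h plating (217-fold dilution of DMSO stocks) and incubated 16 h at 37C. Viability taken as cellular ATP by CellTiter-Glo luminescence after 30 min RT; signal loss marks cytotoxicity.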

The target of test [8] is Cellular tumor antigen p53 (Homo sapiens) (UniProt P04637). The experiment in a line: TOX21_p53_BLA_p2_ratio: Tox21 HCT-116 p53 Agonism Beta-lactamase Assay, Ratio, Phase 2 (AID 2283592). Put shortly:
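Gain-of-signal p53 agonism was scored from the beta-lactamase FRET ratio (460/530 nm, 405 nm excitation) in HCT116 cells treated 16 h at 37C, 5% CO2, with DMSO serving as negative control and baseline.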

A short description of test [9]: TOX21_p53_BLA_p3_viability: Viability Assessment in the Tox21 HCT-116 p53 Agonism Beta-lactamase Assay, Phase 3 (AID 2283593).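 Note: cells exposed to compound for 16 h before reading.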 Put shortly:
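HCT116 cells, 4000/well, dosed 5 h after plating by pin transfer (217-fold dilution from DMSO stock) and incubated 16 h at 37C, 5% CO2. Viability read as ATP luminescence with CellTiter-Glo after 30 min at room temperature.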

In test [10] the target is Cellular tumor antigen p53 (Homo sapiens) (UniProt P04637). Kind of test: TOX21_p53_BLA_p3_ratio: Tox21 HCT-116 p53 Agonism Beta-lactamase Assay, Ratio, Phase 3 (AID 2283596). Put shortly:
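HCT116 p53-bla cells (4000/well) given compound in DMSO (217-fold dilution) after 5 h, incubated 16 h at 37C. CCF4-AM substrate 2 h at room temperature; 460/530 nm emission ratio, gain fitted against DMSO.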

Test [11] is described as follows: Tanguay_ZF_120hpf_MORT_legacy: (Legacy) Oregon State University Tanguay Lab 120 Hour Post-fertilization zebrafish Assay for Mortality (AID 2283633). Put shortly:
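Static waterborne exposure from 6 to 120 hpf at 28C of single dechorionated wild-type (5D) embryos per well, 0.64% DMSO final. Death recorded present/absent by brightfield at 24 and 120 hpf.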

Test [12] is described as follows: Tanguay_ZF_120hpf_YSE_legacy: (Legacy) Oregon State University Tanguay Lab 120 Hour Post-fertilization zebrafish Assay for Yolk Sac Edema (AID 2283634). Put shortly:
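Presence or absence of yolk sac edema was recorded at 120 hpf in surviving larvae. These were wild-type Tropical 5D embryos, chorion removed at 4 hpf, held in static exposure at 28C from 6 hpf with 0.64% DMSO vehicle.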

Test [13] in a line: Tanguay_ZF_120hpf_AXIS_legacy: (Legacy) Oregon State University Tanguay Lab 120 Hour Post-fertilization zebrafish Assay for Body Axis Malformation (AID 2283635). Put shortly:
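Binary scoring of axis defects at 120 hpf under brightfield, fitted positive versus DMSO. Tropical 5D embryos, chorion removed by pronase at 4 hpf, were singly exposed in sealed, dark plates at 28C from 6 hpf; DMSO 0.64% final.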

Test [14] can be described thus: Tanguay_ZF_120hpf_EYE_legacy: (Legacy) Oregon State University Tanguay Lab 120 Hour Post-fertilization zebrafish Assay for Eye Malformation (AID 2283636).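 Note: binary presence or absence of eye malformation scored by brightfield in 120 hpf larvae.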 Put shortly: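 Dechorionated Tropical 5D zebrafish embryos, one per well from 6 hpf, static exposure to 120 hpf at 28C, 0.64% DMSO. Eye malformation scored present/absent by brightfield; dead embryos not scored.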

Test [15] in a line: Tanguay_ZF_120hpf_SNOU_legacy: (Legacy) Oregon State University Tanguay Lab 120 Hour Post-fertilization zebrafish Assay for Snout Malformation (AID 2283637). Put shortly:
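Dechorionated tropical 5D wild-type zebrafish embryos exposed statically from 6 to 120 hpf at 28C, one per well, in 0.64% DMSO. Snout malformation scored as present/absent by brightfield at 120 hpf; dead embryos not scored.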

Test [16] can be described thus: ATG_XTT_Cytotoxicity: Cytotoxicity Assessment in the Attagene TRANS-FACTORIAL HepG2 Assay (AID 2283584). Put shortly:
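Viability endpoint from XTT after 24 h chemical exposure of reporter-transfected human HepG2 liver cells; signal loss fitted relative to DMSO negative control.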

Test [17] can be described thus: TOX21_p53_BLA_p4_viability: Viability Assessment in the Tox21 HCT-116 p53 Agonism Beta-lactamase Assay, Phase 4 (AID 2283597).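 Note: hits lower the luminescence signal meaning cytotoxicity.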 Put shortly: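 Following a 16 h exposure at 37C, the treated HCT116 wells were first read for the FRET ratio. They were then lysed with CellTiter-Glo, and ATP luminescence was recorded after 30 min at room temperature.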
Test [18] has as its target Cellular tumor antigen p53 (Homo sapiens) (UniProt P04637). Kind of test: TOX21_p53_BLA_p5_ratio: Tox21 HCT-116 p53 Agonism Beta-lactamase Assay, Ratio, Phase 5 (AID 2283599). Put shortly:
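HCT-116 p53-bla cells (4000/well) plated 5 h, dosed with compound (217-fold DMSO dilution) for 16 h at 37 C; CCF4-AM substrate 2 h at room temperature. Activity is the 460/530 nm emission ratio (405 nm excitation), fitted in gain-of-signal direction versus DMSO.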

Test [19] in a line: TOX21_p53_BLA_p5_viability: Viability Assessment in the Tox21 HCT-116 p53 Agonism Beta-lactamase Assay, Phase 5 (AID 2283600). Put shortly:
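After the 460/530 nm beta-lactamase measurement, the wells received an ATP-detection luciferase reagent; signal was read 30 min later at RT. Compound treatment lasted 16 h on cells pre-incubated 5 h post-seeding.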

The target of test [20] is Cellular tumor antigen p53 (Homo sapiens) (UniProt P04637). The experiment in a line: TOX21_p53_BLA_p4_ratio: Tox21 HCT-116 p53 Agonism Beta-lactamase Assay, Ratio, Phase 4 (AID 2283601). Put shortly:
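HCT-116 p53 beta-lactamase reporter cells (4000/well) preincubated 5 h, then compound (217-fold dilution of DMSO stock) for 16 h at 37C. CCF4-AM substrate added 2 h at room temperature; 460/530 nm emission ratio fitted upward versus DMSO.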

Chain of Cellular tumor antigen p53 (Homo sapiens) (P04637 whole entry, looked up): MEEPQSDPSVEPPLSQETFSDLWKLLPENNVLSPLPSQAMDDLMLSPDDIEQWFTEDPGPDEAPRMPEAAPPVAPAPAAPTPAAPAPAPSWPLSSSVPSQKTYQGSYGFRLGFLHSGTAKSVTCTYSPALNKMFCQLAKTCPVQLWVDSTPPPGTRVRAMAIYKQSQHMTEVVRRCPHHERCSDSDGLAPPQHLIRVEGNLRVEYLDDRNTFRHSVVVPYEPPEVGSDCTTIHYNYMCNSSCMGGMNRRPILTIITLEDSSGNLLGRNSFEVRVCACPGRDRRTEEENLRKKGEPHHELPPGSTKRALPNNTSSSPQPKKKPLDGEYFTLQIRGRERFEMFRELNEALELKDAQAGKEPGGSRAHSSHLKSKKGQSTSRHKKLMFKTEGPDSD

Take `CCCCCCCCCCCCCCCC`: the molecule was classed as inactive in [1], in [2], in test [3], in [4], in [5] and in test [6]. Also, the molecule was called inactive in test [7], in test [8], in [9], in test [10], in test [11] and in test [12]. Besides, the molecule was called inactive in [13], in test [14] and in test [15].
Regarding `C[C@]12C=CC(=O)C=C1CC[C@@H]1[C@@H]2C(=O)C[C@@]2(C)[C@H]1CC[C@]2(O)C(=O)CO`, the outcome in test [1], in test [2], in test [5], in test [6], in [16] and in test [7] was inactive. The result in [8], in [9], in test [17], in [18], in [19] and in test [11] was inactive. Further, the call in [12], in [14] and in [15] was inactive. In addition, in [3], the AC50 – broadly, the midpoint of the concentration-response curve, whichever way the signal moves – is 50 µM (active).
As to `COCCOC[C@H](CC1(C(=O)NC2CCC(C(=O)O)CC2)CCCC1)C(=O)Oc1ccc2c(c1)CCC2` (stereo not given in full), the molecule was classed as inactive in test [1], in test [2], in test [3], in test [4], in test [5] and in test [6]. The molecule was classed as inactive in test [7], in [9], in test [10], in test [17], in test [18] and in [20]. For the same molecule, the molecule was called inactive in [11], in test [12], in test [13], in test [14] and in test [15].
For the molecule `Cc1ccc(C)c(C)c1`, the molecule was called inactive in test [1], in [2], in [3], in [5], in test [6] and in test [16]. Also, the molecule was called inactive in test [7], in [8], in [9], in [10], in test [18] and in [19]. The result in test [20], in test [11], in test [12], in test [13] and in [14] was inactive.
For the molecule `NCCO`, the outcome in [1], in test [2], in test [3], in test [4], in [5] and in test [6] was inactive. The result in test [8], in test [10], in test [18], in test [20], in test [11] and in test [12] was inactive. For the same molecule, the outcome in test [13], in test [14] and in test [15] was inactive.
In the case of `CC(=O)C(C)=CC1C(C)=CCCC1(C)C` (stereo not given), the outcome in test [1], in test [2], in test [3], in test [5], in test [6] and in [16] was inactive. Moreover, the result in [7], in test [8], in test [9], in test [10], in test [17] and in test [18] was inactive. The molecule was called inactive in [19], in test [11], in test [13], in test [14] and in test [15].
For the molecule `Cc1cc(=O)[nH]c(=S)[nH]1`, the result in [1], in test [2], in test [3], in test [4], in test [5] and in test [6] was inactive. The molecule was classed as inactive in [7], in test [9], in [10], in test [17], in test [18] and in [19]. Also, the outcome in test [20], in test [11], in test [12], in test [13], in test [14] and in test [15] was inactive.
Regarding `Cc1cccc(Nc2cc(Cl)nc(SCC(=O)O)n2)c1C`, the call in test [1], in [2], in [4], in test [5], in test [6] and in test [8] was inactive. Besides, the outcome in test [10], in test [17], in test [18], in test [20], in [11] and in test [12] was inactive. Moreover, the molecule was classed as inactive in [14] and in [15]. The half-maximal activity concentration (AC50) in test [3] is 50 µM (active).

The values above are taken from PubChem BioAssay (EPA / NIEHS).
